The supplement of paper PMC9262897, “Low-cost anti-mycobacterial drug discovery using engineered E. coli” (Nature Communications, 2022)
Structures can show the parent of a compound that is named as a salt. ± gives the standard deviation of the averaged measurements.

Legend:
Assay in all cases: growth (OD600 after 10 h); higher = more growth (less inhibition)
[1] = tested on: E. coli TESEC Alr+ wild-type control; details: compound 0.1 mM; raw OD600 reference: median of DMSO wells 0.241, cell-free background 0.041
Method: (§1)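 TESEC Mtb Alr E. coli, or the Alr+ wild-type control, in 384-well plates with Prestwick library compounds at 0.1 mM and 1% DMSO, across arabinose induction levels of 1E3 to 1E7 nM. Growth is read as OD600 after 10 h at 37 °C in triplicate biological replicates.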

E. coli TESEC Mtb Alr [2] = details: compound 0.1 mM
Method: as §1

E. coli TESEC Mtb Asd = details: compound 0.1 mM
Method: (§2)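 TESEC E. coli strains in which the native enzyme is deleted and replaced by arabinose-inducible Mtb Asd, DapB, CysH or TrpD, each grown in its selective medium. Strains were screened against the Prestwick library at 0.1 mM and 1% DMSO in 384-well format at low and high arabinose induction. Growth is read as OD600 after 10 h in triplicate.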

E. coli TESEC Mtb DapB = details: compound 0.1 mM
Method: as §2

[3] = tested on: E. coli TESEC Alr+ wild-type control; details: compound 0.1 mM; raw OD600 reference: median of DMSO wells 0.49, cell-free background 0.052
Method: (§3)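 TESEC Mtb Alr E. coli (ΔaraC ΔtolC ΔentC Δalr ΔdadX, arabinose-inducible Mtb Alr) or the Alr+ wild-type control strain, grown in defined M9-fructose medium without D-alanine in 96-well plates with Prestwick library compounds at 0.1 mM and 1% DMSO. Low Alr induction is 0.1 µM arabinose and high induction is 10 mM arabinose.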

E. coli TESEC Mtb Alr [4] = details: compound 0.1 mM; remark: listed apart in the source
Method: as §3

[5] = arabinose 1000 nM, raw OD600 reference: median of DMSO wells 0.294, cell-free background 0.041
[6] = arabinose 10000 nM, raw OD600 reference: median of DMSO wells 0.264, cell-free background 0.041
[7] = arabinose 100000 nM, raw OD600 reference: median of DMSO wells 0.201, cell-free background 0.041
[8] = arabinose 1000000 nM, raw OD600 reference: median of DMSO wells 0.193, cell-free background 0.041
[9] = arabinose 10000000 nM, raw OD600 reference: median of DMSO wells 0.146, cell-free background 0.041
[10] = arabinose induction (level): High, raw OD600 reference: median of DMSO wells 0.331, cell-free background 0.041
[11] = arabinose induction (level): Low, raw OD600 reference: median of DMSO wells 0.417, cell-free background 0.041
[12] = arabinose induction (level): High, raw OD600 reference: median of DMSO wells […], cell-free background 0.041
[13] = arabinose induction (level): Low, raw OD600 reference: median of DMSO wells 0.227, cell-free background 0.041
[14] = arabinose 100 nM, raw OD600 reference: median of DMSO wells 0.413, cell-free background 0.052
[15] = arabinose 10000000 nM, raw OD600 reference: median of DMSO wells […], cell-free background 0.052

SMILES | growth [1] | growth (E. coli TESEC Mtb Alr [2]; [5]) | growth (E. coli TESEC Mtb Alr [2]; [6]) | growth (E. coli TESEC Mtb Alr [2]; [7]) | growth (E. coli TESEC Mtb Alr [2]; [8]) | growth (E. coli TESEC Mtb Alr [2]; [9]) | growth (E. coli TESEC Mtb Asd; [10]) | growth (E. coli TESEC Mtb Asd; [11]) | growth (E. coli TESEC Mtb DapB; [12]) | growth (E. coli TESEC Mtb DapB; [13]) | growth [3] | growth (E. coli TESEC Mtb Alr [4]; [14]) | growth (E. coli TESEC Mtb Alr [4]; [15])
C[C@]12C/C(=C/O)C(=O)C[C@@H]1CC[C@@H]1[C@@H]2CC[C@@]2(C)[C@H]1CC[C@]2(C)O [Oxymetholone] | 0.162 ± 0.002 | 0.293 ± 0.0078 | 0.241 ± 0.025 | 0.244 ± 0.014 | 0.101 ± 0.0039 | 0.177 ± 0.0058 | 0.124 ± 0.0085 | 0.226 ± 0.043 | 0.158 ± 0.013 | 0.194 ± 0.019 | 0.462 ± 0.01 | 0.379 ± 0.019 | 0.252 ± 0.004
NCCc1c[nH]c2ccc(O)cc12 [Serotonin hydrochloride] | 0.231 ± 0.013 | 0.297 ± 0.011 | 0.269 ± 0.0069 | 0.198 ± 0.036 | 0.201 ± 0.0049 | 0.145 ± 0.0029 | 0.361 ± 0.022 | 0.405 ± 0.091 | 0.209 ± 0.011 | 0.237 ± 0.0078 | 0.475 ± 0.0089 | 0.407 ± 0.02 | 0.338 ± 0.054
CC(=O)OC1CN2CCC1CC2 (stereo not given) [Aceclidine Hydrochloride] | 0.257 ± 0.0078 | 0.314 ± 0.0082 | 0.2646 ± 0.0025 | 0.232 ± 0.041 | 0.174 ± 0.0042 | 0.166 ± 0.0076 | 0.22 ± 0.0099 | 0.306 ± 0.013 | 0.204 ± 0.02 | 0.232 ± 0.023 |  | 0.41 ± 0.007 | 0.359 ± 0.031
CN1CCC2(C)c3cc(O)ccc3N(C)C12 (single isomer, unassigned; (-)) [(-)-Eseroline fumarate salt] | 0.225 ± 0.0084 | 0.287 ± 0.014 | 0.306 ± 0.0086 | 0.312 ± 0.015 | 0.168 ± 0.0079 | 0.19 ± 0.0049 | 0.194 ± 0.027 | 0.402 ± 0.064 | 0.197 ± 0.0051 | 0.209 ± 0.034 |  | 0.42 ± 0.0066 | 0.317 ± 0.021
CN1[C@@H]2CC[C@H]1C[C@@H](OC1c3ccccc3CCc3ccccc31)C2 [Deptropine citrate] | 0.046 ± 0.0008 | 0.041 ± 0.0014 | 0.03993 ± 0.00025 | 0.043 ± 0.001 | 0.0411 ± 0.0015 | 0.04267 ± 0.00021 | 0.0939 ± 0.05 | 0.0858 ± 0.012 | 0.0744 ± 0.011 | 0.069 ± 0.01 |  | 0.392 ± 0.0043 | 0.0701 ± 0.03
CCC1=C[C@H]2CN3CCc4c([nH]c5ccccc45)[C@](C(=O)OC)(C2)[C@H]13 [Catharanthine] | 0.203 ± 0.0049 | 0.262 ± 0.012 | 0.259 ± 0.006 | 0.169 ± 0.013 | 0.101 ± 0.0015 | 0.144 ± 0.0052 | 0.2 ± 0.032 | 0.437 ± 0.016 | 0.167 ± 0.0065 | 0.1738 ± 0.0015 | 0.4419 ± 0.0012 | 0.4199 ± 0.0038 | 0.3 ± 0.017
Oc1ccc2c3c1O[C@H]1[C@@H](O)CC[C@@]4(O)[C@@H](C2)N(CC2CCC2)CC[C@]314 [Nalbuphine hydrochloride] | 0.233 ± 0.0039 | 0.262 ± 0.028 | 0.2664 ± 0.0015 | 0.183 ± 0.024 | 0.1753 ± 0.0013 | 0.135 ± 0.0094 | 0.381 ± 0.095 | 0.453 ± 0.036 | 0.195 ± 0.011 | 0.214 ± 0.029 | 0.515 ± 0.011 | 0.4293 ± 0.0018 | 0.351 ± 0.015
CC[C@@H](CO)NC(=O)[C@@H]1C=C2c3cccc4[nH]cc(c34)C[C@H]2N(C)C1 [Methylergometrine maleate] | 0.227 ± 0.0031 | 0.262 ± 0.0081 | 0.207 ± 0.0073 | 0.279 ± 0.0098 | 0.119 ± 0.0017 | 0.178 ± 0.0023 | 0.228 ± 0.051 | 0.267 ± 0.069 | 0.129 ± 0.028 | 0.156 ± 0.057 |  | 0.4 ± 0.0081 | 0.359 ± 0.0099
